Measurements as given in PubChem BioAssay (NCATS).
Records with an inconclusive call do not appear. Active and inactive are the calls of the source. The call rests on the fitted dose curve; in most records, active means well fitted cell-killing curve with a large enough effect; inconclusive means small, poorly fitted or top-dose-only effect, or effect the other way; inactive means no such curve, though single readings can be large or run the other way.

Test: Quantitative High-Throughput drug screen in 47 multiple myeloma cell lines against the NCATS MIPE library collection: MM1S_ATCC cell viability assay (AID 1918980); further: nearly all actives have a fitted effect of over 45% in size
Conditions: MM1S myeloma viability, CellTiter-Glo ATP luminescence, 48 h; series mostly up to 45.8 µM
Description: PI: Beverly A. Mock Ph.D.
Laboratory of Cancer Biology and Genetics,
Center for Cancer Research, National Cancer Institute,
National Institute of Health, Bethesda, Maryland
Drug resistance and disease progression are common in multiple myeloma (MM) patients, underscoring the need for new therapeutic combinations. […] We hypothesized that effective combinations would reduce MYC expression and enhance p16 activity. […] These preclinical data identify potentially useful drug combinations for evaluation in drug-resistant MM and reveal potential mechanisms of combined drug sensitivity.
Described herein is the primary MIPE qHTS used to cherrypick compounds. Validated compounds were then further tested for potential synergistic activiy.
[1] Peat TJ, Gaikwad SM, Dubois W, Gyabaah-Kessie N, Zhang S, Gorjifard S, Phyo Z, Andres M, Hughitt VK, Simpson RM, Miller MA, Girvin AT, Taylor A, Williams D, D'Antonio N, Zhang Y, Rajagopalan A, Flietner E, Wilson K, Zhang X, Shinn P, Klumpp-Thomas C, McKnight C, Itkin Z, Chen L, Kazandijian D, Zhang J, Michalowski AM, Simmons JK, Keats J, Thomas CJ, Mock BA. Drug combinations identified by high-throughput screening promote cell cycle transition and upregulate Smad pathways in myeloma. Cancer Lett. 2023 Aug 1;568:216284. doi: 10.1016/j.canlet.2023.216284. Epub 2023 Jun 24. PMID: 37356470; PMCID: PMC10408729.
SEQUENCE No. (e.g., 1, 2, 3, etc.); […] (e.g., Cells, Incubation, Reagent, etc.); VALUE and DESCRIPTION.
1; Cells; 5 uL; white, solid bottom 1536-well Greiner assay plate.
2; Compounds; 23 nL; Kalypsis pin tool (Wako USA) equipped with a 1536-well pin head to transfer to the assay plates.
3; Incubation; 48 hours; 37C incubation.
4; Reagent;5uL; CellTiter Glo (Promega).
5; Detector; 425V; Luminescence; Viewlux PerkinElmer.
NOTES (numbers refer to Sequence numbers above)
1. The cell-based screening methods employed in this study were like those previously published. Briefly, the corresponding myeloma cell lines were screened in 1,536-well plates with 500 cells, 5-uL per well for inhibition of cell viability (assessed by measuring ATP levels with CellTiterGlo).
2. NCATS MIPE 4.0 library of approved and investigational drugs were added using the Kalypsis pin tool. Wells treated with DMSO only for 100% viability and media only for 0% viability were used as controls.
3. The assay plates were covered and incubated for 48 hours in a 37C, 5% CO2 incubator with controlled humidity.
4. After 48 hours, CellTilter-GloTM luminescent substrate mix (Promega) reagent was added to the assay plate and plates we incubated for 5 min at room temperature.
5. Signal was measured as median relative luminescence units on a ViewLux (PerkinElmer) multiplate reader.
[1] Heske CM, Davis MI, Baumgart JT, Wilson K, Gormally MV, Chen L, Zhang X, Ceribelli M, Duveau DY, Guha R, Ferrer M, Arnaldez FI, Ji J, Tran HL, Zhang Y, Mendoza A, Helman LJ, Thomas CJ. Matrix Screen Identifies Synergistic Combination of PARP Inhibitors and Nicotinamide Phosphoribosyltransferase (NAMPT) Inhibitors in Ewing Sarcoma. Clin Cancer Res. 2017 Dec 1;23(23):7301-7311. doi: 10.1158/1078-0432.CCR-17-1121. Epub 2017 Sep 12. PMID: 28899971; PMCID: PMC6636827.
Potency means the concentration at half of the fitted maximal effect.

Structure (SMILES)	Potency
Nc1ccc(C(=O)Nc2cccc(-c3nc(N4CCOCC4)c4oc5ncccc5c4n3)c2)cn1	23.5 µM (active)
O=C1CSC(=O)N1C(CCc1ccncc1)COc1ccc(-c2cccc([N+](=O)[O-])c2)cc1 (stereo not given)	0.935 µM (active)
Cc1cnc(Nc2ccc(CN3CCOCC3)cc2)nc1Nc1cccc(S(=O)(=O)NC(C)(C)C)c1	5.9 µM (active)
CCCNS(=O)(=O)Nc1ncnc(OCCOc2ncc(Br)cn2)c1-c1ccc(Br)cc1	inactive
CC(C)c1cc(C(C)C)c(CC(=O)NS(=O)(=O)Oc2c(C(C)C)cccc2C(C)C)c(C(C)C)c1	inactive
C#Cc1cccc(Nc2ncnc3cc(OCCOC)c(OCCO)cc23)c1	3.72 µM (active)
CS[C@H]1SC[C@@H]2C(=O)N(C)[C@H](C(C)C)C(=O)OC[C@H](NC(=O)c3cnc4ccccc4n3)C(=O)N[C@H](C)C(=O)N(C)[C@@H]1C(=O)N(C)[C@H](C(C)C)C(=O)OC[C@H](NC(=O)c1cnc3ccccc3n1)C(=O)N[C@H](C)C(=O)N2C	0.003 µM (active)
O=c1ccn([C@@H]2O[C@H](CO)[C@H](O)[C@@H]2F)c(=O)[nH]1	5.26 µM (active)
C=Cc1c(C)c2cc3nc(cc4[nH]c(cc5nc(cc1[nH]2)C(C)=C5CCC(=O)O)c(CCC(=O)OC)c4C)[C@@]1(C)C3=CC=C(C(=O)OC)[C@H]1C(=O)OC	0.0526 µM (active)
COc1cc2c(cc1OC)[C@@H]1C(=O)c3ccc4c(c3O[C@@H]1CO2)C=CC(C)(C)O4	2.96 µM (active)
CCNC(=O)Nc1ccc(-c2nc3c(c(N4CCOC[C@H]4C)n2)CCN(C2COC2)C3)cc1	1.05 µM (active)
O=C1c2cccc(O)c2C(=O)c2c(O)cc(CO)cc21	inactive
NC(=O)c1ncn([C@@H]2O[C@H](CO)[C@@H](O)[C@@H]2O)c1O	inactive
COc1cc(C=CC(=O)CC(=O)C=Cc2ccc(O)c(OC)c2)ccc1O	27 µM (active)
O=C(O)c1ccc(Nc2ncc3c(n2)-c2ccc(Cl)cc2C(c2c(F)cccc2F)=NC3)cc1	18.7 µM (active)
N#CC(=C(O)c1ccc(Cl)cc1Cl)c1nc2cc(Cl)ccc2c(=O)[nH]1	inactive
CCC(C(=O)O)C1CCC(C)C(C(C)C(O)C(C)C(=O)C(CC)C2OC3(C=CC(O)[C@@]4(CC[C@](C)(C5CC[C@@](O)(CC)C(C)O5)O4)O3)C(C)CC2C)O1 (stereo not given in full)	2.35 µM (active)
CC(=O)O[C@]1(C(C)=O)CC[C@H]2[C@@H]3C=C(C)C4=CC(=O)CC[C@]4(C)[C@@H]3CC[C@@]21C	2.35 µM (active)
O=C(NC1CC1)c1cccc(-c2ccc3c(NC(=O)C4CC4)n[nH]c3c2)c1	0.332 µM (active)
CCc1cc(C(C)=NOCc2ccc(C3CCCCC3)c(C(F)(F)F)c2)ccc1CN1CC(C(=O)O)C1	inactive

Structure (SMILES)	Potency
C=C1C(=CC=C2CCC[C@]3(C)[C@@H]([C@H](C)CCCC(C)(C)O)CC[C@@H]23)C[C@@H](O)C[C@@H]1O	1.48 µM (active)
CCOC(=O)N1CCN([N+]([O-])=NOc2ccc([N+](=O)[O-])cc2C#N)CC1	1.32 µM (active)
COc1ccc(CCC(=O)c2c(O)cc(O[C@@H]3O[C@H](CO)[C@@H](O)[C@H](O)[C@@H]3O[C@@H]3O[C@@H](C)[C@H](O)[C@@H](O)[C@@H]3O)cc2O)cc1O	9.35 µM (active)
N#Cc1cc(NC(=O)Nc2nnc(-c3ccncc3)s2)ccc1-c1cn[nH]c1	5.26 µM (active)
CCN(CC)CCNC(=O)c1c(C)[nH]c(C=C2C(=O)Nc3ccc(F)cc32)c1C	4.81 µM (active)
Cc1cc(Nc2ncc3c(n2)N(C)C(=O)N(c2cc(NC(=O)c4cccc(C(F)(F)F)c4)ccc2C)C3)n(C)n1	0.935 µM (active)
C=C1CCC2[C@](C)(CO)C(O)CC[C@]2(C)C1CC=C1C(=O)OCC1O (stereo not given in full)	inactive
CC(C)(C)c1nc2c3cc[nH]c(=O)c3c3cc(F)ccc3c2[nH]1	14.8 µM (active)
CN(CC(=O)N(Cc1ccc(C2CCCCC2)cc1)c1ccc(C(=O)O)c(O)c1)S(=O)(=O)c1c(F)c(F)c(F)c(F)c1F	7.43 µM (active)
CN1C(C(=O)Nc2ccccn2)=C(O)c2sc(Cl)cc2S1(=O)=O	5.26 µM (active)
COc1cc(OC)c(C=CS(=O)(=O)Cc2ccc(OC)c(NCC(=O)O)c2)c(OC)c1	4.18 µM (active)
OCC(O)C(O)C(O)CO (stereo not given)	inactive
C=CC(=O)N1CCc2ccc(-n3c(=O)ccc4cnc5ccc(-c6cnn(C)c6)cc5c43)cc21	2.64 µM (active)
NC(=O)c1ncn([C@@H]2O[C@H](CO)[C@@H](O)[C@@H]2O)c1N	inactive
C=CC(=O)Nc1cccc(Nc2nc(NC3CCC(N(C)C)CC3)nc3c2ncn3C(C)C)c1 (stereo not given)	0.0418 µM (active)
CC(=O)O[C@H]1C[C@@H]2CC[C@H]3[C@H]4C[C@H]([N+]5(C)CCCCC5)[C@@H](OC(C)=O)[C@@]4(C)CC[C@@H]3[C@@]2(C)C[C@H]1[N+]1(C)CCCCC1	2.09 µM (active)
COc1cccc2c1C(=O)c1c(O)c3c(c(O)c1C2=O)C[C@@](O)(C(=O)CO)C[C@@H]3O[C@H]1C[C@H](N)[C@H](OC2CCCCO2)[C@H](C)O1 (stereo not given in full)	0.132 µM (active)
COc1cc(C[C@@H](CO)[C@H](CO)Cc2ccc(O)c(OC)c2)ccc1O	0.372 µM (active)
O=C(C[C@@H]1CC=CCCC(=O)O[C@H](c2ccccc2)CNC1=O)NCc1ccc(Cl)cc1	16.6 µM (active)
O=C(Nc1ccc(Oc2ccnc3[nH]ccc23)c(F)c1)c1cccn(-c2ccc(F)cc2)c1=O	inactive
